Among the data in PubChem BioAssay AID720723 (Molecular Libraries Program, Specialized Chemistry Center, …, 2013) are IC50 values, retold here.

Unmarked numbers belong to inactive results. Activity calls are given as the source filed them. The limit is not given here; nearly all actives have IC50 up to about 87 µM.

The test in a line: rhodamine 123 fluorescence quenching, dose response, artefact control for mitochondrial permeability transition pore inhibitor project, biochemical, dry powder samples (AID 720723). The settings on record: Rhodamine 123 fluorescence quenching counterscreen, cell-free.
For the compound `N=c1sccn1CC(=O)Nc1cccc(Oc2ccccc2)c1`, the IC50 was 54.4 µM (active).
The same measure for `Cc1ccc2nc(N(CCCN(C)C)C(=O)CCc3ccccc3)sc2c1`: 34.1 µM (active).
Under `COCCCNCCCOc1ccc(Cl)cc1C(C)(C)C` stands 42.3 µM (active); under `Cc1ccc2nc(N(CCN(C)C)C(=O)/C=C/c3cccs3)sc2c1`, greater than 100 µM; under `CNCCC=C1c2ccccc2CCc2ccccc21`, greater than 100 µM.
Under `C=CCNCCOCCOc1ccc(Cl)cc1C(C)(C)C` stands 21.9 µM (active); under `CCN(CC)CCCN=Cc1c(O)n(Cc2ccccc2)c(=O)c2ccccc12`, greater than 100 µM; under `COc1cc(NC(=O)c2cc(-c3cccc(O)c3)on2)cc(OC)c1OC`, greater than 100 µM.
Turning to `COC(=O)c1c(NC(=O)C2CCCCC2)sc2c1CC(C)(C)NC2(C)C`, the IC50 is 48.1 µM (active).
As to `CCOC(=O)N1CCN(S(=O)(=O)c2ccc(C(=O)N(CCCN(C)C)c3nc4c(C)c(C)ccc4s3)cc2)CC1`, the 50% inhibitory concentration (IC50) was 56.8 µM (active).
On to `C=CCNCCCOc1ccc(C)cc1Br`, for which the IC50 was 69.6 µM (active).
In the case of `COc1ccc(-n2cc(CNC3CCN(C)CC3)c(-c3cccc(F)c3)n2)cc1`, the IC50 was greater than 100 µM.
Turning to `COc1cc(CNCCO)cc(Cl)c1OCc1ccccc1Cl`, the IC50 was 31.5 µM (active).
As to `CN(C)CCCN1c2ccccc2Sc2ccc(Cl)cc21`, the IC50 is greater than 100 µM.
Under `CC1CCCN(CCC(=O)c2ccc(Br)cc2)C1` (configuration not stated) stands 85.8 µM (active); under `C=CCNCCOc1ccc(C(C)(C)c2ccccc2)cc1`, 41.6 µM (active).
The same measure for `N#Cc1c(NCCN)nc(-c2ccco2)c2c1CCCC2`: 82.5 µM (active).

As a reminder, the IC50 is the concentration that gives 50% inhibition.
